Screen size: about 310,000 compounds; about 1,200 (0.39%) were called active. How the calls were made is not given here. A selection follows. Entries with a potency or affinity are not part of this list.
Biological target: Large T antigen (Simian virus 40) (UniProt P03070)
Assay: SV40 large T antigen inhibitors, biochemical (AID 1903)
Conditions: SV40 large T antigen ATPase/helicase inhibition assay; at 20 µM; stronger effect = higher value

Large T antigen (Simian virus 40), sequence (P03070 whole entry, looked up): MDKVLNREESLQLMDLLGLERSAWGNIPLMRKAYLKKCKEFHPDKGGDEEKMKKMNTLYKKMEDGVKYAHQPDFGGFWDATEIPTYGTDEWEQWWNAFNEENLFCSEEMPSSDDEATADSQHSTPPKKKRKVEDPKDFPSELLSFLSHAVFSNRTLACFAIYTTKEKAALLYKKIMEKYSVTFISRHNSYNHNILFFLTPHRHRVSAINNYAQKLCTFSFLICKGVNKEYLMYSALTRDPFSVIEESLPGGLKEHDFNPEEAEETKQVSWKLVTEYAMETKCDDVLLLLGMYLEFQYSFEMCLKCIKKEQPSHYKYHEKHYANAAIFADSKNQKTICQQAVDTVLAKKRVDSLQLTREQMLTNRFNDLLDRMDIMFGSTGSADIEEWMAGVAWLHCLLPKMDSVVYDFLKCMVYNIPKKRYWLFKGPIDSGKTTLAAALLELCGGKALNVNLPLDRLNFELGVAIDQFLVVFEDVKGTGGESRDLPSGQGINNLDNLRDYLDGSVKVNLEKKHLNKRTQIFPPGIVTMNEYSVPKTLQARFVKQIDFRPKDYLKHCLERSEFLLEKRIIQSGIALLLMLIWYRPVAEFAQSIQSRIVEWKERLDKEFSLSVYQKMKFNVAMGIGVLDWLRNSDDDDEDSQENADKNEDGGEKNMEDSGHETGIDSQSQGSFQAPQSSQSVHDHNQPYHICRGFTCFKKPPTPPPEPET

inhibition, inactive:
CC(NC(=O)Cn1c(NCCO)nc2ccccc21)c1ccccc1 (stereo not drawn) -0.56%
CCOc1ccc(C(=O)NC(C(=O)NCc2ccccc2OC)C(C)C)cc1 (stereo not drawn) 20.8%
Cc1ccc(CNC(=O)c2ccccc2NC(=O)CN2CC(C)OC(C)C2)cc1 (stereo not drawn) 2.54%
Cc1ccc(S(=O)(=O)N(C)C)cc1NC(=O)COC(=O)c1ccc2c(c1)NC(=O)CS2 2.57%
CC(CN1CCCCC1)OC(=O)c1ccc(Cl)cc1 (stereo not drawn) -0.49%
Cc1[nH]c2ccccc2c1-c1csc(NC(=O)CSCCO)n1 23.2%
Cc1[nH]c2ccccc2c1-c1csc(NC(=O)CN2CCOCC2)n1 35.5%
Cc1ccc(CNC(=O)COC(=O)c2cc3c(s2)CCC(C)C3)cc1 (stereo not drawn) 0.58%
C#CCOCCOCCOCCNc1nc(N2CCN(C(=O)Cn3cc(CCCN=C(N)N)nn3)CC2)nc(N2CCN(C(=O)[C@H](CCCCN)n3cc(CCCC)nn3)CC2)n1 10.3%
O=C(NC1CC1)c1scc2c1OCCO2 -3.94%
COc1ccc(CC(=O)N/N=C(\C)CC(=O)Nc2ccc3c(c2)OCCO3)cc1OC 8.47%
COC(C(=O)Nc1ccc(NC(=O)C(OC)c2ccccc2)cc1)c1ccccc1 (stereo not drawn) 0.71%
COc1ccc(CNC(=O)C/C(C)=N/NC(=O)Cc2ccc(OC)c(OC)c2)cc1 9.86%
COc1cc(NC(=O)C/C(C)=N/NC(=O)C(OC)c2ccccc2)c(OC)cc1Cl (stereo not drawn) 7.44%
CC(=O)NC(C)Cc1cn(Cc2ccccc2)c2ccccc12 (stereo not drawn) 19.1%
COC(=O)c1sc(NC(=O)c2cccc([N+](=O)[O-])c2)c(C(N)=O)c1C 9.65%
Cc1ccccc1CNCCCSc1ncccn1 11.1%
COc1ccc(CN2CCCCCC2)c(C)c1C 12.7%
CC(C)(C)c1cc2nc(N)nc(N)n2n1 8.32%
O=C(Nc1ccccc1Cl)c1ccc(COc2ccc3c(c2)CCC3)cc1 20.5%
CN(C(=O)CC(NC(=O)c1ccccc1Cl)c1ccccc1)c1ccccc1 (stereo not drawn) 12.8%
COc1cc2cccc(OC)c(=O)c2c(O)c1OC 2.12%
COc1cc2ccc3c(CCN(C)C)cc(OC)c(OC)c3c2cc1OC 6.37%
CC(=O)Nc1ccc(S(=O)(=O)Oc2ccccc2N2CCCCC2)cc1 2.71%
CCOc1cc(/C=N/NC(=O)C2CCCC2)ccc1O 36.2%
COc1cc(/C=N/n2cnnc2)ccc1OC(=O)c1cccnc1 27.4%
COc1ccc(/C=N/NC(=O)CC(=O)NCCc2ccccc2)cc1OC -5.15%
CCOc1cc(/C=N/NC(=O)C(=O)N/N=C/c2ccc(O)c(OCC)c2)ccc1O 8.63%
COc1ccccc1/C=N/NC(=O)CC(=O)NCCc1ccccc1 9.39%
COc1cc(/C=N/n2cnnc2)ccc1OC(=O)c1ccco1 24.8%
Cc1ccc(/C=N\NC(=O)CC(=O)NCCc2ccccc2)cc1 7.24%
CCOc1ccc(/C=N\NC(=O)CC(=O)NCCc2ccccc2)cc1 4.85%
CC(Nc1c[nH]c(=O)[nH]c1=O)c1ccccc1 (stereo not drawn) 28.4%
N#CC1=C(N)N2C(=C(C#N)C13CCCCC3)SC1CCCCC12O (stereo not drawn) 2.16%
CCc1cc(Cn2nc(-c3ccccc3)cc2C(=O)NCc2ccccc2OC)on1 2.01%
COc1ccccc1CC(NC(C)=O)C(=O)N1CCN(C(=O)Nc2ccccc2Cl)CC1 (stereo not drawn) 11.4%
Cc1ccc(NC(=O)c2ccc3nsnc3c2)c(C)c1 3.08%
O=C(NC(C1CC1)C1CC1)C1CCC(=O)N(CCCN2CCCC2=O)C1 (stereo not drawn) 8.58%
FC(F)(F)c1cccc(Nc2nc(N3CCOCC3)nc(N3CCOCC3)n2)c1 6.77%
COc1ccc(/C=C2\CCC(C3CCCC3)C2=O)c(OC)c1OC (stereo not drawn) 15.3%
Cc1ccc(S(=O)(=O)Nc2ccc(Oc3cccnc3)nc2)cc1 9.11%
CC(=O)Nc1ccc(SC[C@H](c2ccccc2)N2CCN(CCc3ccccc3)CCC2=O)cc1 16.3%
COc1ccc(-c2nnc(-c3cc4ccccc4oc3=O)o2)cc1 -1.16%
O=C(C1CCCN(Cc2cccc(Cl)c2)C1)N1CCCCC1 (stereo not drawn) 2.11%
COc1cc(SC)ccc1C(=O)Nc1ncc(Cl)cc1Cl -2.54%
CNC(=S)N/N=C/c1cn(CCOc2ccc(OC)cc2)c2ccccc12 6.11%
Cc1c(CN(C)C)c2c(n1Cc1ccccc1)C(=O)c1ccccc1-2 2.92%
CCOc1cc(/C=N/n2cnnc2)cc(Br)c1O 23.3%
CCOc1cc(/C=N/n2c(C)nnc2C)ccc1O 27.2%
Clc1ccccc1Cn1nc(-c2ccccc2)nc1-c1ccccc1 1.23%
Cn1ccnc1SCC(=O)Nc1cc(C(F)(F)F)ccc1N1CCOCC1 7.01%
COC(=O)c1ccc2c(=O)n(-c3ccc(OC)cc3)c(=S)[nH]c2c1 6.42%
O=C(COC(=O)CCC1CCCC1)NCc1ccc(Cl)cc1 17.3%
COC(=O)c1cn(CCOc2ccccc2F)c2ccccc12 1.53%
O=[N+]([O-])c1cn(Cc2ccc(Cl)cc2)cn1 1.06%
CCOc1cc(/C=C2\C(=O)N(c3cccc(C(F)(F)F)c3)C(=O)c3ccccc32)ccc1O 9.18%
Cc1cccc(N2C(=O)/C(=C\c3ccc(C(=O)O)cc3)c3ccccc3C2=O)c1 36.5%
CC(C)c1nnc(NC(=O)c2cccnc2)s1 2.86%
OC1CCN(C(=S)Nc2ccc(Oc3ccccc3)cc2)CC1 -15.6%
O=C(Nc1ccccc1)NC1(C(=O)N2CCC(O)CC2)CCCCC1 4.76%
C/C(=N\NC(=O)C(C)Sc1ccccc1)C(C)(C)C (stereo not drawn) 17.5%
CC(CCc1ccc(O)cc1)NCc1ccc(Br)cc1 (stereo not drawn) 3.95%
OCCc1ccc(O)cc1 27%
N/C(=N\OC(=O)Cc1cccs1)c1cccc([N+](=O)[O-])c1 3.85%
COc1cc(Br)c(C2C(C#N)=C(N)Oc3n[nH]c(-c4cccnc4)c32)cc1OC (stereo not drawn) 18.6%
COc1cc(OC)cc(C2C(C#N)=C(N)Oc3n[nH]c(-c4cccnc4)c32)c1 (stereo not drawn) 16.8%
COc1cc(OC)c2c(c1)C(=O)OC2OC (stereo not drawn) 2.96%
CC(NC(=O)CS(=O)(=O)c1ccccc1)c1ccccc1 (stereo not drawn) 25%
O=C(c1ccc2ccccc2c1)N1CCCC1 0.92%
O=C(c1ccc2ncsc2c1)N1CCCCC1 18.2%
O=C(c1ccc2ncsc2c1)N1CCN(c2ccccc2Cl)CC1 11.3%
COc1ccc(-c2cccc(C(=O)N3CCOCC3)c2)cc1 9.81%
O=C(c1cccc(-c2ccc(O)cc2)c1)N1CCN(c2ccc(F)cc2)CC1 1.57%
O=C(c1ccc2ccccc2c1)N1CCN(c2ccccc2)CC1 10.3%
CCOC(=O)c1nn(-c2ccc(F)cc2)c(=O)cc1OCC(=O)N1CCN(c2ccccc2)CC1 5.17%
CCN(CC)C(=O)C[n+]1ccc(C(N)=O)cc1 4.68%
Fc1ccccc1/C=N/n1c(COc2ccccc2)n[nH]c1=S 6%
Cc1cc(Br)cc(Cl)c1OCC(=O)NC(=O)NCc1ccccc1 1.39%
CCN1C(=O)[C@H]2[C@@H](c3ccc(C)cc3)N3C(=O)N(c4ccc(C(F)(F)F)cc4)C(=O)[C@@]3(Cc3ccccc3)[C@H]2C1=O 4.67%
CC(C)C[C@H](NC(=O)CCn1nnc2ccccc2c1=O)C(=O)O 9.82%
O=C(O)CNC(=S)N(Cc1ccccc1F)C1CCCCC1 4.15%
O=C(Oc1ccc(-c2cnc3ccccc3n2)cc1)c1cc([N+](=O)[O-])ccc1Cl 7.12%
O=C(Oc1ccc(-c2cnc3ccccc3n2)cc1)c1cccc([N+](=O)[O-])c1 3.96%
COCC(C)NC(=O)c1noc2c1CCc1cc(OC)ccc1-2 (stereo not drawn) -0.97%
CCOc1ccc(NCc2cc3cc(OC)ccc3[nH]c2=O)cc1 28.1%
Cc1ccc2nc(-c3cccc(N)c3)[nH]c2c1 5.37%
Cc1ccc2nc(-c3ccccc3N)[nH]c2c1 -2.07%
CCOC(=O)c1c(S(=O)(=O)NCc2ccc(C)o2)c(C)n(C)c1C 2.28%
COc1ccc(CCC(=O)Nc2ccc(N3CCOCC3)cc2)cc1 8.67%
CC(C)c1ccc(CNc2ccc(N3CCOCC3)cc2)cc1 9.24%
c1cc(CNc2ccc(N3CCOCC3)cc2)ccn1 1.95%
COc1ccc(OCC(=O)Nc2ccc(N3CCOCC3)cc2)cc1 12.4%
COc1cccc2cc(C(=O)N(Cc3cccs3)CC3CCCO3)c(=O)oc12 (stereo not drawn) 5.05%
CCn1cc(C2=NC(c3ccccc3)CO2)c2ccccc21 (stereo not drawn) 14.4%
Cc1ccc(Sc2ncnc(N)c2[N+](=O)[O-])cc1 2.16%
CNc1cc(Cl)nc(SC)n1 5.2%
CSc1nc(Cl)cc(Nc2ccccc2N)n1 22%
CCNC(=O)O/N=C1\CCCCC1c1ccc([N+](=O)[O-])cc1[N+](=O)[O-] (stereo not drawn) 11.8%

From PubChem BioAssay AID1903 (Southern Research Specialized Biocontainment Screening …, 2009)
